# Source: the supplement of paper PMC8728848
# This is one part of a sample in which the strongest signals are shown more often than they occur.
# B1: GS13455A-bfa-343-25-343 (Bacteroides fragilis) (protein)
# chain: KDEIQIVDQDTSWQMDNKYIEEDIREQLGIDPFTDLVYLGYYGNPYTQLEAINDLVNTTLVGKNELSFKVKVTKPYKEDIKVNLMKEDKLVTDFPEMAEGIPLFPSENCTFEGGVLKAGELETTVKLTLKDVEKLNNLSGYVMAIKLTMEGSHEHLAIARTRSSYFVKLNLSIRLDNIDSSNKKIEGKGFNKEISFKSDIRPDKLGSLNDGNFTANNWYTSNANNYLTIILPEKQSLKGFRLDTNTSPSGSYMLKSCRVMVETPDGNWVNHGVFDRKSMDGIAYISFKKPVECTKVRFENMMAFNGRFSVDVNEVTAFR
# Columns and labels:
# Assay in all cases: glycan array binding signal (z-score within array); higher = stronger binding
# Conditions in all cases: glycan notation: IUPAC condensed, linker removed
# [1] = biological target: Fuc(a1-2)Gal(b1-3)GlcNAc(b1-2)Man(a1-3)[Fuc(a1-2)Gal(b1-3)GlcNAc(b1-2)Man(a1-6)]Man(b1-4)GlcNAc(b1-4)GlcNAc
# Summary of the method: (§1)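 The Consortium for Functional Glycomics database supplied 3228 glycan arrays, of which those lacking an available protein sequence were dropped. The binding signal, a within-array Z-score, was averaged across arrays of the same protein sequence and across linkers. Negative scores can be read as non-binding.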
# [2] = biological target: Fuc(a1-2)Gal(b1-4)[Fuc(a1-3)]GlcNAc(b1-3)[Neu5Ac(a2-6)Gal(b1-4)GlcNAc(b1-6)]Gal(b1-4)Glc
# Summary of the method: as §1
# [3] = biological target: Fuc(a1-2)Gal6S(b1-4)Glc6S
# Summary of the method: as §1
# [4] = biological target: Fuc(a1-2)[Gal(a1-3)]Gal(b1-3)GlcNAc(b1-2)Man(a1-3)[Fuc(a1-2)[Gal(a1-3)]Gal(b1-3)GlcNAc(b1-2)Man(a1-6)]Man(b1-4)GlcNAc(b1-4)GlcNAc
# Summary of the method: as §1
# [5] = biological target: Fuc(a1-2)[GalNAc(a1-3)]Gal(b1-3)GlcNAc(b1-3)GalNAc
# Summary of the method: as §1
# [6] = biological target: Fuc(a1-2)[GalNAc(a1-3)]Gal(b1-4)GlcNAc(b1-2)Man(a1-3)[Fuc(a1-2)[GalNAc(a1-3)]Gal(b1-4)GlcNAc(b1-2)Man(a1-6)]Man(b1-4)GlcNAc(b1-4)[Fuc(a1-6)]GlcNAc
# Summary of the method: as §1
# Fuc(a1-4)GlcNAc = biological target: Fuc(a1-4)GlcNAc
# Summary of the method: as §1
# [7] = biological target: Gal(a1-3)Gal(b1-3)GlcNAc(b1-2)Man(a1-3)[Gal(a1-3)Gal(b1-3)GlcNAc(b1-2)Man(a1-6)]Man(b1-4)GlcNAc(b1-4)GlcNAc
# Summary of the method: as §1
# [8] = biological target: Gal(a1-3)[Gal(a1-4)]Gal(b1-4)GlcNAc
# Summary of the method: as §1
# [9] = biological target: Gal(b1-3)GalNAc(a1-3)[Fuc(a1-2)]Gal(b1-4)Glc
# Summary of the method: as §1
# [10] = biological target: Gal(b1-3)GalNAc(b1-4)[Neu5Ac(a2-3)]Gal(b1-4)Glc
# Summary of the method: as §1
# [11] = biological target: Gal(b1-3)GlcNAc(b1-3)Gal(b1-4)[Fuc(a1-3)]GlcNAc(b1-6)[Gal(b1-3)GlcNAc(b1-3)]Gal(b1-4)Glc
# Summary of the method: as §1
# [12] = biological target: Gal(b1-4)GalNAc(a1-3)[Fuc(a1-2)]Gal(b1-4)GlcNAc
# Summary of the method: as §1
# [13] = biological target: Gal(b1-4)GlcNAc(b1-2)[Gal(b1-4)GlcNAc(b1-6)]Man(a1-6)[Gal(b1-4)GlcNAc(b1-2)Man(a1-3)]Man(b1-4)GlcNAc(b1-4)GlcNAc
# Summary of the method: as §1
# [14] = biological target: Gal(b1-4)GlcNAc(b1-2)[Gal(b1-4)GlcNAc(b1-6)]Man(a1-6)[GlcNAc(b1-4)][Gal(b1-4)GlcNAc(b1-2)[Gal(b1-4)GlcNAc(b1-4)]Man(a1-3)]Man(b1-4)GlcNAc(b1-4)[Fuc(a1-6)]GlcNAc
# Summary of the method: as §1
# [15] = biological target: Gal(b1-4)GlcNAc(b1-3)Gal(b1-3)GalNAc
# Summary of the method: as §1
# [16] = biological target: Gal(b1-4)GlcNAc(b1-3)Gal(b1-4)GlcNAc(b1-3)Gal(b1-4)GlcNAc(b1-3)Gal(b1-4)GlcNAc(b1-2)[Gal(b1-4)GlcNAc(b1-3)Gal(b1-4)GlcNAc(b1-3)Gal(b1-4)GlcNAc(b1-3)Gal(b1-4)GlcNAc(b1-6)]Man(a1-6)[Gal(b1-4)GlcNAc(b1-3)Gal(b1-4)GlcNAc(b1-3)Gal(b1-4)GlcNAc(b1-3)Gal(b1-4)GlcNAc(b1-2)Man(a1-3)]Man(b1-4)GlcNAc(b1-4)[Fuc(a1-6)]GlcNAc
# Summary of the method: as §1
# [17] = biological target: Gal(b1-4)GlcNAc(b1-3)Gal(b1-4)GlcNAc(b1-3)GalNAc
# Summary of the method: as §1
# Gal3S(b1-4)Glc = biological target: Gal3S(b1-4)Glc
# Summary of the method: as §1
# [18] = biological target: Gal3S(b1-4)[Fuc(a1-3)]Glc6S
# Summary of the method: as §1
# Gal3S6S(b1-4)GlcNAc6S = biological target: Gal3S6S(b1-4)GlcNAc6S
# Summary of the method: as §1
# Gal4S6S(b1-4)GlcNAc = biological target: Gal4S6S(b1-4)GlcNAc
# Summary of the method: as §1
# Gal6P(b1-4)GlcNAc = biological target: Gal6P(b1-4)GlcNAc
# Summary of the method: as §1
# Gal6S(b1-3)GlcNAc = biological target: Gal6S(b1-3)GlcNAc
# Summary of the method: as §1
# [19] = biological target: GalNAc(b1-3)Gal(a1-4)Gal(b1-4)GlcNAc
# Summary of the method: as §1
# GalNAc(b1-4)GlcNAc = biological target: GalNAc(b1-4)GlcNAc
# Summary of the method: as §1
# [20] = biological target: GalNAc(b1-4)GlcNAc(b1-2)Man(a1-3)[GalNAc(b1-4)GlcNAc(b1-2)Man(a1-6)]Man(b1-4)GlcNAc(b1-4)GlcNAc
# Summary of the method: as §1
# GalNAc3S(b1-4)GlcNAc = biological target: GalNAc3S(b1-4)GlcNAc
# Summary of the method: as §1
# [21] = biological target: Glc(a1-6)Glc(a1-6)Glc(a1-6)Glc
# Summary of the method: as §1
# [22] = biological target: GlcNAc(a1-4)Gal(b1-4)GlcNAc(b1-3)Gal(b1-4)Glc
# Summary of the method: as §1
# [23] = biological target: GlcNAc(a1-4)Gal(b1-4)GlcNAc(b1-3)Gal(b1-4)[Fuc(a1-3)]GlcNAc(b1-3)Gal(b1-4)[Fuc(a1-3)]GlcNAc
# Summary of the method: as §1
# [24] = biological target: GlcNAc(b1-2)Man(a1-3)[GlcNAc(b1-2)Man(a1-6)]Man(b1-4)GlcNAc(b1-4)[Fuc(a1-6)]GlcNAc
# Summary of the method: as §1
# [25] = biological target: GlcNAc(b1-3)Gal(b1-4)GlcNAc(b1-2)Man(a1-3)[GlcNAc(b1-3)Gal(b1-4)GlcNAc(b1-2)Man(a1-6)]Man(b1-4)GlcNAc(b1-4)[Fuc(a1-6)]GlcNAc
# Summary of the method: as §1
# [26] = biological target: GlcNAc(b1-3)Gal(b1-4)GlcNAc(b1-6)[Gal(b1-3)]GalNAc
# Summary of the method: as §1
# GlcNAc(b1-6)GalNAc = biological target: GlcNAc(b1-6)GalNAc
# Summary of the method: as §1
# [27] = biological target: Man(a1-2)Man(a1-3)[Man(a1-2)Man(a1-6)]Man
# Summary of the method: as §1
# [28] = biological target: Man(a1-2)Man(a1-3)[Man(a1-2)Man(a1-6)]Man(a1-6)[Man(a1-2)Man(a1-2)Man(a1-3)]Man
# Summary of the method: as §1
# [29] = biological target: Man(a1-2)Man(a1-6)[Man(a1-3)]Man(a1-6)[Man(a1-2)Man(a1-2)Man(a1-3)]Man
# Summary of the method: as §1
# [30] = biological target: Man(a1-3)[Man(a1-6)]Man(a1-6)[Man(a1-3)]Man
# Summary of the method: as §1
# Man(a1-6)Man = biological target: Man(a1-6)Man
# Summary of the method: as §1
# [31] = biological target: Neu5Ac(a2-3)Gal(b1-3)GalNAc
# Summary of the method: as §1
# [32] = biological target: Neu5Ac(a2-3)Gal(b1-4)GlcNAc
# Summary of the method: as §1
# [33] = biological target: Neu5Ac(a2-3)Gal(b1-4)GlcNAc(b1-3)Gal(b1-3)GlcNAc
# Summary of the method: as §1
# [34] = biological target: Neu5Ac(a2-3)Gal(b1-4)GlcNAc(b1-6)[Gal(b1-3)]GalNAc
# Summary of the method: as §1
# [35] = biological target: Neu5Ac(a2-3)Gal(b1-4)[Fuc(a1-3)]GlcNAc(b1-3)GalNAc
# Summary of the method: as §1
# Neu5Ac(a2-3)GalNAc = biological target: Neu5Ac(a2-3)GalNAc
# Summary of the method: as §1
# [36] = biological target: Neu5Ac(a2-6)Gal(b1-4)GlcNAc(b1-2)Man(a1-3)[GlcNAc(b1-2)Man(a1-6)]Man(b1-4)GlcNAc(b1-4)GlcNAc
# Summary of the method: as §1
# [37] = biological target: Neu5Ac(a2-8)Neu5Ac(a2-8)Neu5Ac(a2-3)[Gal(b1-3)GalNAc(b1-4)]Gal(b1-4)Glc
# Summary of the method: as §1
# [38] = biological target: Neu5Gc(a2-8)Neu5Gc(a2-3)Gal(b1-4)GlcNAc
# Summary of the method: as §1
binder,measurement,setting,value
B1,glycan array binding signal (z-score),[1],-0.69
same,glycan array binding signal (z-score),[2],-0.309
same,glycan array binding signal (z-score),[3],0.254
same,glycan array binding signal (z-score),[4],-0.738
same,glycan array binding signal (z-score),[5],2.29
same,glycan array binding signal (z-score),[6],1.46
same,glycan array binding signal (z-score),Fuc(a1-4)GlcNAc,20.2
same,glycan array binding signal (z-score),[7],-0.044
same,glycan array binding signal (z-score),[8],1.91
same,glycan array binding signal (z-score),[9],-0.504
same,glycan array binding signal (z-score),[10],-0.051
same,glycan array binding signal (z-score),[11],-0.016
same,glycan array binding signal (z-score),[12],-0.716
same,glycan array binding signal (z-score),[13],-0.11
same,glycan array binding signal (z-score),[14],-0.04
same,glycan array binding signal (z-score),[15],0.107
same,glycan array binding signal (z-score),[16],0.144
same,glycan array binding signal (z-score),[17],-0.065
same,glycan array binding signal (z-score),Gal3S(b1-4)Glc,1.7
same,glycan array binding signal (z-score),[18],1.38
same,glycan array binding signal (z-score),Gal3S6S(b1-4)GlcNAc6S,1.68
same,glycan array binding signal (z-score),Gal4S6S(b1-4)GlcNAc,0.197
same,glycan array binding signal (z-score),Gal6P(b1-4)GlcNAc,-0.523
same,glycan array binding signal (z-score),Gal6S(b1-3)GlcNAc,-0.365
same,glycan array binding signal (z-score),[19],1.43
same,glycan array binding signal (z-score),GalNAc(b1-4)GlcNAc,-0.125
same,glycan array binding signal (z-score),[20],1.75
same,glycan array binding signal (z-score),GalNAc3S(b1-4)GlcNAc,-0.39
same,glycan array binding signal (z-score),[21],-0.604
same,glycan array binding signal (z-score),[22],0.059
same,glycan array binding signal (z-score),[23],1.64
same,glycan array binding signal (z-score),[24],-0.409
same,glycan array binding signal (z-score),[25],0.601
same,glycan array binding signal (z-score),[26],-0.194
same,glycan array binding signal (z-score),GlcNAc(b1-6)GalNAc,-0.656
same,glycan array binding signal (z-score),[27],-0.554
same,glycan array binding signal (z-score),[28],-0.701
same,glycan array binding signal (z-score),[29],0.988
same,glycan array binding signal (z-score),[30],-0.129
same,glycan array binding signal (z-score),Man(a1-6)Man,0.205
same,glycan array binding signal (z-score),[31],0.08
same,glycan array binding signal (z-score),[32],-0.152
same,glycan array binding signal (z-score),[33],0.34
same,glycan array binding signal (z-score),[34],-0.414
same,glycan array binding signal (z-score),[35],3.25
same,glycan array binding signal (z-score),Neu5Ac(a2-3)GalNAc,-0.681
same,glycan array binding signal (z-score),[36],0.878
same,glycan array binding signal (z-score),[37],-0.113
same,glycan array binding signal (z-score),[38],0.527
